In PubChem BioAssay (NCI):
This is part of a sample that, as a whole, favours compounds with a hit. Of some 83,000 tested, about 20% had one in any assay.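 Assay: single dose, 48 h. Readout: percent growth (0 = no net growth; negative = cell death). Active: <10.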 Calls of active or inactive are those of the source. *1 amine or outer side, *2 acyl side, *3 side chain or, on linkers, in order; H or OH if unused. Where a SMILES comes first, the peptide text is derived from it. [ ]: non-standard residue; d: D form. The star is where a group is joined. X5 = CCC(=O)CC1CC(C)CC(C(=O)[*:2])N1[*:1]; X4 = CCCCCCCCC(C)C(=O)*; Aib = CC(C)(N)C(=O)O; X6 = CC(CN(C)CCO)N*

Columns and labels:
Assay in all cases: NCI-60 one-dose screen, 48 h (100 = growth as untreated, 0 = no growth, -100 = all killed)
HCT-15 colon = conditions: 10 µM unless noted
HT29 colon = conditions: 10 µM unless noted
SNB-75 CNS = conditions: 10 µM unless noted
SNB-19 CNS = conditions: 10 µM unless noted
U251 CNS = conditions: 10 µM unless noted
SK-MEL-5 melanoma = conditions: 10 µM unless noted
UACC-62 melanoma = conditions: 10 µM unless noted
LOX IMVI melanoma = conditions: 10 µM
SK-MEL-28 melanoma = conditions: 10 µM unless noted
SK-MEL-2 melanoma = conditions: 10 µM unless noted
EKVX NSCLC = conditions: 10 µM unless noted
SN12C renal = conditions: 10 µM unless noted
UO-31 renal = conditions: 10 µM unless noted
TK-10 renal = conditions: 10 µM unless noted
CAKI-1 renal = conditions: 10 µM unless noted
A498 renal = conditions: 10 µM unless noted
MOLT-4 leukemia = conditions: 10 µM unless noted
ACHN renal = conditions: 10 µM unless noted
PC-3 prostate = conditions: 10 µM unless noted
CCRF-CEM leukemia = conditions: 10 µM unless noted

Measured: growth

CCN1/C(=C/C(C)=C/c2sc3ccc4ccccc4c3[n+]2CC)Sc2ccc3ccccc3c21
active: HCT-15 colon -81.8% | HT29 colon -80.6% | SNB-75 CNS -94.3% | SNB-19 CNS -96.5% | U251 CNS -94.1% | SK-MEL-5 melanoma -97.6% | UACC-62 melanoma -96.6% | LOX IMVI melanoma -73.9% | SK-MEL-28 melanoma -98.3% | SK-MEL-2 melanoma -93.5% | EKVX NSCLC -90.8% | SN12C renal -84.9% | UO-31 renal -89.8% | TK-10 renal -97.3% | CAKI-1 renal -97.9% | A498 renal -98.3% | MOLT-4 leukemia -43.6%

O=C1C(=O)c2cc([N+](=O)[O-])ccc2-c2ccccc21
active: HCT-15 colon -53.7% | HT29 colon -79.4% | SNB-75 CNS -98.2% | SNB-19 CNS -93.8% | U251 CNS -81.5% | SK-MEL-5 melanoma -99.6% | UACC-62 melanoma -94.2% | LOX IMVI melanoma -88.4% | SK-MEL-28 melanoma -97% | EKVX NSCLC -88.8% | SN12C renal -88.9% | UO-31 renal -87.7% | TK-10 renal -85.2% | ACHN renal -99.3% | CAKI-1 renal -68.6% | MOLT-4 leukemia 0.151%
inactive: A498 renal 110%

O=C1/C(=C\c2ccc([N+](=O)[O-])cc2)CS(=O)(=O)C/C1=C/c1ccc([N+](=O)[O-])cc1
active: HCT-15 colon -86.7% | HT29 colon -57.7% | SNB-75 CNS -89.6% | SNB-19 CNS -96.3% | U251 CNS -86.6% | PC-3 prostate -81.6% | LOX IMVI melanoma -82.8% | SK-MEL-2 melanoma -35.9% | EKVX NSCLC -63.4% | SN12C renal -41.1% | UO-31 renal -95.4% | TK-10 renal -99% | ACHN renal -98.8% | CAKI-1 renal -92.3% | CCRF-CEM leukemia -31.6% | MOLT-4 leukemia -34.7%

O=[N+]([O-])C=C(c1ccccc1)c1ccccc1
inactive: HCT-15 colon 42.7% | HT29 colon 91.7% | SNB-75 CNS 59.4% | SNB-19 CNS 85.5% | U251 CNS 80.1% | PC-3 prostate 76.5% | SK-MEL-5 melanoma 88.3% | SK-MEL-28 melanoma 90.4% | EKVX NSCLC 71% | SN12C renal 81.1% | UO-31 renal 60.9% | TK-10 renal 84.8% | ACHN renal 85.4% | CAKI-1 renal 57.1% | A498 renal 124% | MOLT-4 leukemia 70.9%

CCCCCCC1N=C(N)N=C(N)N1c1cccc(Cl)c1 (stereo unspecified)
inactive: HCT-15 colon 84.2% | HT29 colon 17.9% | SNB-19 CNS 26.9% | U251 CNS 33.6% | PC-3 prostate 29.3% | SK-MEL-5 melanoma 28.3% | LOX IMVI melanoma 17.1% | SK-MEL-28 melanoma 40% | SK-MEL-2 melanoma 82.9% | EKVX NSCLC 76.8% | UO-31 renal 93.4% | TK-10 renal 67.6% | ACHN renal 53.9% | CAKI-1 renal 100% | A498 renal 83% | CCRF-CEM leukemia 28.7% | MOLT-4 leukemia 25.4%
active: SNB-75 CNS -0.752%

Oc1ccc(Br)cc1Sc1cc(Br)ccc1O
active: SK-MEL-5 melanoma 2.54%
inactive: HCT-15 colon 36.6% | HT29 colon 116% | SNB-75 CNS 59.4% | SNB-19 CNS 41.3% | U251 CNS 46.9% | PC-3 prostate 65.4% | LOX IMVI melanoma 43.6% | SK-MEL-28 melanoma 38.9% | SK-MEL-2 melanoma 54.4% | SN12C renal 23.9% | UO-31 renal 32.9% | TK-10 renal 115% | ACHN renal 47.8% | CAKI-1 renal 99.7% | CCRF-CEM leukemia 34.3% | MOLT-4 leukemia 40.4%

CCCCOS(=O)(=O)c1ccccc1
inactive: HCT-15 colon 102% | HT29 colon 104% | SNB-75 CNS 85.9% | SNB-19 CNS 103% | U251 CNS 104% | PC-3 prostate 101% | SK-MEL-5 melanoma 117% | LOX IMVI melanoma 97.1% | SK-MEL-28 melanoma 126% | SK-MEL-2 melanoma 99.9% | EKVX NSCLC 108% | SN12C renal 100% | UO-31 renal 99.8% | TK-10 renal 106% | ACHN renal 103% | CAKI-1 renal 93.2% | A498 renal 128% | CCRF-CEM leukemia 110% | MOLT-4 leukemia 166%

Cc1cc(C(=O)c2ccc(Cl)cc2)ccc1O
inactive: HCT-15 colon 112% | HT29 colon 99.1% | SNB-75 CNS 96% | SNB-19 CNS 116% | U251 CNS 101% | SK-MEL-5 melanoma 95.3% | UACC-62 melanoma 89.8% | LOX IMVI melanoma 99.3% | SK-MEL-28 melanoma 105% | SK-MEL-2 melanoma 125% | EKVX NSCLC 81% | SN12C renal 89.3% | UO-31 renal 84.7% | TK-10 renal 87% | ACHN renal 87.3% | CAKI-1 renal 90.5% | A498 renal 76.1% | CCRF-CEM leukemia 96.9% | MOLT-4 leukemia 102%

O=C1C(=O)c2cccnc2-c2ncccc21
active: HCT-15 colon -20.5% | HT29 colon -62.9% | SNB-75 CNS -13.3% | SNB-19 CNS 0.441% | U251 CNS -91.5% | PC-3 prostate -24.5% | SK-MEL-5 melanoma -100% | LOX IMVI melanoma -83.8% | SK-MEL-28 melanoma -9.12% | EKVX NSCLC -49.7% | SN12C renal -14.3% | UO-31 renal -71.3% | TK-10 renal -24% | ACHN renal -69.4% | CAKI-1 renal -29.4% | A498 renal -39.4% | MOLT-4 leukemia -45.1%

Nc1ccc(-c2ccc(N)c(S(=O)(=O)O)c2)cc1S(=O)(=O)O
inactive: HCT-15 colon 118% | HT29 colon 109% | SNB-75 CNS 83.1% | SNB-19 CNS 101% | U251 CNS 115% | PC-3 prostate 101% | SK-MEL-5 melanoma 111% | LOX IMVI melanoma 94.4% | SK-MEL-28 melanoma 119% | EKVX NSCLC 119% | SN12C renal 102% | UO-31 renal 94.5% | TK-10 renal 122% | ACHN renal 105% | CAKI-1 renal 123% | A498 renal 141% | CCRF-CEM leukemia 127% | MOLT-4 leukemia 131%

O=C(c1ccccc1)c1ccc(O)c2ncccc12
active: UO-31 renal 7.3% | CAKI-1 renal 8.47%
inactive: HCT-15 colon 25.7% | HT29 colon 96.1% | SNB-75 CNS 58.7% | SNB-19 CNS 38.4% | U251 CNS 28.4% | SK-MEL-5 melanoma 26.8% | UACC-62 melanoma 33.9% | LOX IMVI melanoma 31.4% | SK-MEL-28 melanoma 68% | SK-MEL-2 melanoma 43% | EKVX NSCLC 51.1% | SN12C renal 31.6% | TK-10 renal 83.1% | ACHN renal 18.5% | A498 renal 53.1% | CCRF-CEM leukemia 29.5% | MOLT-4 leukemia 21.2%

c1ccc(-c2cc3cc4ccccc4cn3c2)cc1
inactive: HCT-15 colon 100% | HT29 colon 105% | SNB-75 CNS 89.9% | SNB-19 CNS 92.3% | U251 CNS 82.4% | PC-3 prostate 78.9% | SK-MEL-5 melanoma 80.6% | LOX IMVI melanoma 86% | SK-MEL-28 melanoma 98.5% | SK-MEL-2 melanoma 90.1% | EKVX NSCLC 85.3% | UO-31 renal 60.9% | TK-10 renal 101% | ACHN renal 89.6% | CAKI-1 renal 84.7% | A498 renal 96.3% | MOLT-4 leukemia 83.2%

NC(=S)N/N=C/c1ncccc1O
active: UO-31 renal 1.36% | CCRF-CEM leukemia 1.76% | MOLT-4 leukemia 4.88%
inactive: HCT-15 colon 33.7% | HT29 colon 28.5% | SNB-75 CNS 26.7% | SNB-19 CNS 29.1% | U251 CNS 25.4% | PC-3 prostate 37% | UACC-62 melanoma 18.3% | LOX IMVI melanoma 10.5% | EKVX NSCLC 44.1% | SN12C renal 20.5% | TK-10 renal 71.2% | ACHN renal 10.7% | CAKI-1 renal 15.1%

O=C(c1ccccc1)c1cc2ccccc2oc1=O
inactive: HCT-15 colon 108% | HT29 colon 113% | SNB-75 CNS 71.8% | SNB-19 CNS 97.4% | U251 CNS 90.2% | PC-3 prostate 72.3% | UACC-62 melanoma 93.4% | LOX IMVI melanoma 89.8% | SK-MEL-28 melanoma 119% | SK-MEL-2 melanoma 126% | EKVX NSCLC 95.5% | SN12C renal 89.4% | UO-31 renal 59.3% | TK-10 renal 130% | ACHN renal 101% | CAKI-1 renal 98.7% | A498 renal 117% | CCRF-CEM leukemia 101% | MOLT-4 leukemia 105%

CC(C)(C)CC(C)(C)c1ccc(OCCOCCSC(=N)N)cc1
active: HCT-15 colon 0.972% | HT29 colon -7.31% | SK-MEL-5 melanoma -70.2% | LOX IMVI melanoma -81% | SK-MEL-28 melanoma -57.1% | CCRF-CEM leukemia 0.0306%
inactive: SNB-75 CNS 74.8% | SNB-19 CNS 73.6% | U251 CNS 35.9% | PC-3 prostate 42.6% | SK-MEL-2 melanoma 85% | SN12C renal 55% | UO-31 renal 53.2% | TK-10 renal 78% | ACHN renal 33.5% | CAKI-1 renal 65.3% | A498 renal 75.3% | MOLT-4 leukemia 14.4%

Oc1c(Cl)cc(Cl)cc1C=NCC1CCC(CN=Cc2cc(Cl)cc(Cl)c2O)CC1 (stereo unspecified)
inactive: HCT-15 colon 84.9% | HT29 colon 103% | SNB-75 CNS 66.9% | SNB-19 CNS 79.8% | U251 CNS 83% | PC-3 prostate 77.6% | SK-MEL-5 melanoma 94.4% | SK-MEL-28 melanoma 89.2% | SK-MEL-2 melanoma 92.9% | SN12C renal 86.3% | UO-31 renal 45.8% | TK-10 renal 124% | ACHN renal 101% | CAKI-1 renal 91.7% | A498 renal 113% | CCRF-CEM leukemia 59% | MOLT-4 leukemia 78.1%

CCCCCCCCC(C)C(=O)N1CCCC1C(=O)N1C(CC(=O)CC)CC(C)CC1C(=O)NC(C)C(=O)NC(C)(C)C(=O)NC(C)(C)C(=O)NC(C(=O)NC(C)C(=O)NC(C)(C)C(=O)NC(C)(C)C(=O)NC(C)CN(C)CCO)C(C)CC (stereo unspecified) (X4-P[X5]A[Aib][Aib]IA[Aib][Aib]-X6; configuration not given here)
active: HCT-15 colon -70.8% | HT29 colon -84.2% | SNB-75 CNS -23.8% | SNB-19 CNS 1.03% | U251 CNS -67.3% | PC-3 prostate -7.35% | SK-MEL-5 melanoma -85.3% | LOX IMVI melanoma -69.5% | SK-MEL-2 melanoma -34% | SN12C renal -78.5% | UO-31 renal -48.1% | TK-10 renal -50.5% | ACHN renal -54.5% | CAKI-1 renal 7.86% | CCRF-CEM leukemia -33.3% | MOLT-4 leukemia -40.9%
